# According to PubChem BioAssay AID1259412 (Laboratorio de Genomica e Expressao (LGE), UNICAMP, 2018):
# Activity calls are given as the source filed them. No rule for the calls is given here.
# Experiments:
# [1] = AOX inhibitors, oxygen consumption, profiling panel (AID 1259412); conditions: AOX-dependent respiration, at 500 µM; for growth (% of control): O2 uptake, measured here: growth; for O2 uptake (% of control): measured here: O2 uptake, control condition (no AOX);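 as to growth (% of control): growth monitored over 72 h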
# [2] = test system: alternative oxidase (AOX); experiment: as above; conditions: AOX-dependent respiration, at 500 µM, stronger effect = lower value
# [3] = AOX-dependent treatment condition, stronger effect = lower value
Compound,"growth (% of control) [1, 3]",growth (% of control) ([1]; control condition),O2 uptake (% of control) ([1]; stronger effect = lower value),O2 uptake (% of control) [2]
COc1cc(NC(=O)c2ccccc2I)cc(OC)c1OC,91.6%,90.9%,92.4%,80% (active)
O=C(Nc1cccc(NC(=O)c2cccc(F)c2)c1)c1cccc(F)c1,113%,133%,97%,51.3% (active)
N#Cc1cccc(C(=O)Nc2cccc([N+](=O)[O-])c2)c1,91.7%,101%,110%,98.7%
Cc1cccc(C(=O)Nc2cccc(Cl)c2)c1,14.9%,65.6%,87.4%,20.9% (active)
Cc1cccc(C(=O)Nc2cccc(F)c2)c1,0.51%,43.4%,87.8%,30.7% (active)
O=C(Nc1cccc(I)c1)c1ccccc1,95%,91%,78.6%,17.3% (active)
O=C(NCc1ccc2c(c1)OCO2)c1ccccc1,56.1%,65.8%,99.1%,38.6% (active)
O=C(Nc1cccc(Cl)c1)c1cccc(Br)c1,71.8%,101%,85%,15% (active)
O=C(Nc1cccc([N+](=O)[O-])c1)c1cccc(I)c1,68.4%,95.6%,93.5%,21% (active)
Nc1cccc(S(=O)(=O)c2cccc(NC(=O)c3cccc(F)c3)c2)c1,84%,106%,104%,101% (inactive)
O=C(Nc1cccc(Br)c1)c1cccc(Br)c1,82.5%,91.3%,81%,16.5% (active)
O=C(Nc1cccc(Br)c1)c1cccc(F)c1,22.3%,90.4%,77.9%,35.1% (active)
COc1cc(NC(=O)c2cccc(C#N)c2)cc(OC)c1OC,89.6%,90.9%,104%,91.5% (inactive)
N#Cc1cccc(C(=O)NCc2ccc3c(c2)OCO3)c1,79.6%,79.7%,103%,66.1% (active)
O=C(Nc1cccc(NC(=O)c2ccccc2)c1)c1ccccc1,106%,103%,92.6%,44% (active)
N#Cc1cccc(C(=O)Nc2cccc(NC(=O)c3cccc(C#N)c3)c2)c1,91.4%,132%,107%,95.1%
O=C(Nc1cccc(Br)c1)c1cccc(Cl)c1,65.4%,91.3%,95.9%,12% (active)
COc1cccc(C(=O)Nc2cc(OC)c(OC)c(OC)c2)c1,104%,89%,101%,77.6% (inactive)
O=C(Nc1cccc(C(F)(F)F)c1)c1cccc(F)c1,7.63%,35.2%,83%,13.8% (active)
O=C(Nc1cccc(C(F)(F)F)c1)c1cccc(Br)c1,58.1%,99.1%,80.2%,22.3% (active)
O=C(Nc1ccccc1)c1cccc(Cl)c1,92.3%,91.8%,94.9%,22% (active)

Compound,"growth (% of control) [1, 3]",growth (% of control) ([1]; control condition),O2 uptake (% of control) ([1]; stronger effect = lower value),O2 uptake (% of control) [2]
O=C(Nc1cccc(F)c1)c1cccc(Br)c1,23.1%,88%,73.7%,28.7% (active)
O=C(Nc1cccc(NC(=O)c2cccc(I)c2)c1)c1cccc(I)c1,107%,116%,106%,89% (active)
O=C(Nc1cccc(I)c1)c1cccc(I)c1,87.3%,90.6%,96.7%,25.1% (active)
O=C(Nc1cccc(C(F)(F)F)c1)c1ccccc1,38.9%,71.4%,84%,16.8% (active)
NC(=O)c1ccccc1NC(=O)c1cccc(Cl)c1,65.4%,68.9%,85.8%,41.6% (active)
COc1cccc(C(=O)Nc2cccc(NC(=O)c3cccc(OC)c3)c2)c1,95.4%,96.8%,102%,79.2% (inactive)
Nc1cccc(S(=O)(=O)c2cccc(NC(=O)c3cccc(Cl)c3)c2)c1,94.1%,83.7%,110%,98.3% (inactive)
O=C(NCc1ccc2c(c1)OCO2)c1cccc(Br)c1,88%,82.8%,94.7%,24.4% (active)
O=C(Nc1cccc(Cl)c1)c1cccc(Cl)c1,48.1%,80.2%,89.8%,9.19% (active)
O=C(Nc1ccc(N2CCOCC2)cc1)c1cccc(Br)c1,76.7%,92.2%,100%,85% (active)
COc1cccc(C(=O)Nc2cccc(S(=O)(=O)c3cccc(N)c3)c2)c1,132%,112%,105%,98.1% (inactive)
Cc1cccc(C(=O)Nc2cccc(C(F)(F)F)c2)c1,54.5%,88.4%,101%,15.2% (active)
O=C(Nc1ccc(-n2ccnc2)cc1)c1cccc(Br)c1,44.9%,75.3%,84.4%,72.6% (active)
O=C(Nc1ccc(N2CCOCC2)cc1)c1ccccc1,85.7%,87.8%,93.3%,93.8% (inactive)
Nc1cccc(S(=O)(=O)c2cccc(NC(=O)c3cccc(Br)c3)c2)c1,86.5%,64%,105%,110%
Cc1cccc(C(=O)Nc2ccccc2)c1,50%,83.2%,103%,42.3% (active)
O=C(Nc1cccc(NC(=O)c2cccc(Cl)c2)c1)c1cccc(Cl)c1,90.7%,114%,97.7%,49.2% (active)
N#Cc1cccc(C(=O)Nc2ccc(N3CCOCC3)cc2)c1,96.5%,92.2%,105%,90.5% (inactive)
O=C(Nc1cccc(F)c1)c1cccc(Cl)c1,3.11%,70.3%,77.2%,34.1% (active)
COc1cccc(C(=O)Nc2cccc(Cl)c2)c1,0%,33%,76.3%,33.2% (active)
